Each structure is given as a SMILES string. In all, about 370,000 compounds went through this assay and about 3,300 (0.89%) were called active. Many of the other results were omitted from the sample, so actives are more common in it than they were. Unmarked numbers belong to inactive results.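 The calls were made as follows: active = activation above the mean of all tested compounds plus 3 SD, computed per campaign excluding outliers beyond control limits (cut at about 13% in these data); inactive = the rest.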

This is an account of results in PubChem BioAssay AID652039 (The Scripps Research Institute Molecular Screening Center, 2013).

Chain of Kallikrein-7 (Homo sapiens) (P49862 whole entry, looked up): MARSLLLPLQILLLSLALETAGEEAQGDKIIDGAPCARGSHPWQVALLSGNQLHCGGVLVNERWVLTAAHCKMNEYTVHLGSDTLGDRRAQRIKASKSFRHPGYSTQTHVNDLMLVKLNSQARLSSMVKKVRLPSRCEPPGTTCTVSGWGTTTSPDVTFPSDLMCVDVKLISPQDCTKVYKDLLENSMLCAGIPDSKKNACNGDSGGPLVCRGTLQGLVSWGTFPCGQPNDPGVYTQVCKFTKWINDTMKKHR

The assay concerns the target Kallikrein-7 (Homo sapiens) (UniProt P49862). Nature of the assay: activation of human kallikrein-7 proenzyme – biochemical, fluorescence intensity, primary screen (AID 652039). The note with it: purified proKLK7, EDANS-DABCYL substrate fluorescence; at 7 µM; hits give high values; 100% is mature enzyme control, 0% vehicle.
`COc1cc2[nH]c(=O)n(CCC(=O)NC3CCN(Cc4ccccc4)CC3)c(=O)c2cc1OC`: the activation is -1.29%.

On to `Cc1cccc(NC(=O)/C=C/c2ccc3c(c2)OCO3)n1`, for which the activation was 6.43%.

Regarding `CNc1cncc(-c2ccc(NS(C)(=O)=O)cc2)n1`, the activation was 128% (active).

`CCCC[C@H]1C2CC(OC(=O)NCc3ccccc3)C(C2)[C@H]2CCCCN21` (stereo not given in full): the activation is 0.07%.

As to `C=CCOc1cccc(C2NC(=O)c3ccccc3O2)c1` (stereo not given), the activation is -1.97%.

For the compound `O=C(OC1CCOC1=O)c1ccc(-c2nc3ccccc3s2)s1` (stereo not given), the activation was 25.6% (active).

As to `COc1ccc(CCNC(=O)CSc2nc3c([nH]2)c(=O)n(C)c(=O)n3C)cc1`, the activation was 0.4%.

For `C[C@@H](NC(=O)c1ccccc1OCC(=O)Nc1ccc(I)cc1)C(=O)N(C)Cc1ccccc1`, the activation is -0.35%.

On to `CCOCc1nnc(NC(=O)CCS(=O)(=O)Cc2ccccc2)s1`, for which the activation was 0.26%.

With `COc1cccc(C(=O)Nc2cc3c(cc2Br)OCCCO3)c1`, the activation was -0.41%.

`Cc1cccc(C)c1NC(=O)COC(=O)c1c(C)nn(-c2ccccc2)c1C`: the activation is 0.05%.

Take `Cc1cc(=O)oc2c1ccc1ccccc12`: the activation was -3.76%.

Regarding `Nc1nonc1-n1nnc(C(=O)N/N=C/c2cc(Br)ccc2O)c1CSC1=NCCS1`, the activation is -0.67%.

For `O=S1(=O)c2ccc(N3CCN(Cc4ccccc4F)CC3)cc2Oc2ccccc2CN1Cc1cn(Cc2ccc(Cl)cc2)nn1`, the activation was -0.98%.

Take `COc1ccc2c(c1)CCc1cn3ncc(C#N)c3nc1-2`: the activation was 47% (active).

With `CCC(NC(=O)C1C2C=CC3(CN(Cc4ccccc4)C(=O)C13)O2)c1ccccc1` (stereo not given), the activation is -0.29%.

For the compound `CCCc1cc(=O)oc2c(C)c(O)c(CN3CCCCC3)cc12`, the activation is 58.8% (active).

Take `Cc1nc(Nc2ccc(S(=O)(=O)N3CCCC3)cc2)c2nnn(Cc3ccccc3)c2n1`: the activation is -0.11%.

For `CN(CCc1ccccn1)S(=O)(=O)c1ccc2c3c(cccc13)C(=O)N2`, the activation is 41.6% (active).

Consider `C=CCCC(=O)Nc1nc(C)c(-c2csc(Nc3ccc(Cl)cc3)n2)s1`, for which the activation was -1.66%.

As to `COc1ccnc(NC(=S)N2CCN(c3ncc(C(F)(F)F)cc3Cl)CC2)c1`, the activation was 0.32%.

Turning to `CCOC(=O)[C@]12CCCC=C1N(Cc1ccc(OC)cc1)C(=O)[C@@H]2CC(=O)NCc1cccs1`, the activation is -0.38%.

As to `Cc1cccn2c(=O)c3cc(C(=O)NCCN4CCOCC4)c(=N)n(Cc4cccnc4)c3nc12`, the activation is 32.9% (active).

Turning to `COc1ccc(-n2c(SCC(=O)Nc3ccc(C)c(Cl)c3)nc3ccccc3c2=O)cc1`, the activation is -0.5%.

As to `CC(=O)OC12CCCN(C1)/C(=C/c1ccncc1)C2` (stereo not given), the activation was 0.51%.

For `O=C(O)c1ccc2c(c1)C(=O)N(c1ccc(/C=C/C(=O)c3ccccc3)cc1)C2=O`, the activation is 108% (active).

For `CC(C)N1C(=O)c2ccccc2NC(=O)C1C(=O)NCc1cccs1` (stereo not given), the activation is 0%.

Consider `Cc1coc2c1c(C)cc1oc(=O)c(CC(=O)NCC(=O)N[C@H](C(=O)O)C(C)C)c(C)c12`, for which the activation is 21.3% (active).

For the compound `COc1cccc(/C=C2\CC3(OC(C)=O)CCCN2C3)c1` (stereo not given), the activation was 0.57%.

Turning to `O=C(COc1cc(Cl)c(Cl)cc1Cl)NC(=O)NC1CCCC1`, the activation is -0.16%.

As to `Cc1cc(NS(=O)(=O)c2ccc(NC(=O)CSc3nnc(-c4ccc(C(C)(C)C)cc4)n3Cc3ccco3)cc2)nc(C)n1`, the activation was 0.49%.

For the compound `COc1ccc(C(=O)NCC2CCCN2S(=O)(=O)c2cccs2)cc1OC` (stereo not given), the activation is 0.25%.

For `COC(=O)C1=C(C)OC(N)=C(C#N)C1c1cc(OC)ccc1OC` (stereo not given), the activation was 30.7% (active).

With `Cc1ccc(Cn2cc(COC(=O)N(C)Cc3ccccc3)nn2)cc1`, the activation was 0.39%.

Consider `CC(C)(C)OC(=O)NCCc1ccccc1/C=C/S(=O)(=O)NCc1ccc(F)cc1`, for which the activation was -0.22%.

As to `COC(=O)[C@]12C[C@H](CC(=O)N3CCOCC3)C(=O)N(Cc3ccc(Cl)cc3Cl)C1=C[C@H](COCc1ccccc1)O[C@@H]2C`, the activation was 0.05%.

For `CC(C)Oc1cc(F)ccc1-c1cc(C(=O)Nc2cccc(Cl)c2)[nH]n1`, the activation was -0.65%.

On to `CC(C)N1CCCCC(NC(=O)C(C)(C)C)C1=O` (stereo not given), for which the activation was -0.28%.

Turning to `Cc1ccccc1CN1CCCCC(NC(=O)Nc2ccccc2F)C1=O` (stereo not given), the activation was 0.62%.

As to `Cc1cc(C)c2c(NC(=O)C3CC3)nn(C)c2n1`, the activation is -0.27%.

Turning to `Cc1nc(N2CCOCC2)nc2c1CCCC2`, the activation was 0.32%.

In the case of `CC(C)Nc1ncnc2c1nnn2Cc1ccccc1`, the activation was 0.3%.

In the case of `Cc1ccc(CN2CCCCC(NC(=O)C3CCCCC3)C2=O)cc1` (stereo not given), the activation is -0.03%.

With `C=CCN1C(=O)[C@H](CC(=O)N2CCN(C(=O)OCC)CC2)[C@@]2(C(=O)OCC)CCCC=C12`, the activation was -0.4%.

Take `O=C1CCC2(CCC(c3ccc(Cl)cc3)CC2)N1CCO` (stereo not given): the activation is -0.69%.

For the compound `Cc1cc(C(=O)OCC(=O)N2C(C)CCCC2C)c2ccccc2n1` (stereo not given), the activation is -1.23%.

`CN(C(N)=NC(=O)/C=C/c1ccccc1)C(C#Cc1ccccc1)Cc1ccccc1` (stereo not given): the activation is -0.15%.

As to `CCN1CCN(C(=O)Cn2nc(C)n3c(cc4c(OC)cccc43)c2=O)CC1`, the activation was 21% (active).

For `O=C(Oc1c(-c2ccco2)oc2ccccc2c1=O)c1cccnc1`, the activation is 18.9% (active).

Take `COP(=O)(O)CNC(=O)OCc1ccccc1`: the activation was -0.07%.

On to `COc1ccc(CNC(=O)C(C)n2nc(C)c3c(C)n(-c4ccccc4)nc3c2=O)c(OC)c1` (stereo not given), for which the activation is 0.01%.

As to `CC(C)CNc1cccc2c1S(=O)(=O)N(Cc1cn(Cc3ccccc3C(F)(F)F)nn1)Cc1ccccc1O2`, the activation is -7.19%.

Take `CN(C)CC(=O)N[C@@H]1C[C@@H]2O[C@H](CO)CC[C@@H]2O[C@@H]1CCc1ccc(C#Cc2ccccc2)cc1`: the activation is 0.21%.

With `Nn1c(SCC(=O)Nc2cccc3ccccc23)nnc1-c1cc(-c2ccc(F)cc2)n[nH]1`, the activation was 0.42%.

For the compound `Cc1cc2oc3ccc(NCCC4CCCN4C)cc3c(=O)c2cc1C` (stereo not given), the activation is 0.31%.
